# Experimental data as given in PubChem BioAssay (NCI).
# The panel holds about 79,000 compounds, 15% with a hit somewhere; the sample as a whole holds those more often. A number with no mark means an inactive call. The source made the active and inactive calls. Rule as the data show it: active = growth inhibition above about 70%; inactive = the rest.
# How the values were obtained:
# [1] = NCI Yeast Anticancer Drug Screen. Data for the rad52 strain (AID 147);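 also: 0% = growth of vehicle-treated control cultures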; conditions: S. cerevisiae rad52 mutant growth inhibition, stronger effect = higher value
# Procedure, shortened: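 Read-out: growth inhibition versus vehicle-treated controls. Cells were a DNA repair-deficient yeast strain treated with compounds.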
# [2] = NCI Yeast Anticancer Drug Screen. Data for the wt1 strain (AID 149);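 also: 0% = growth of vehicle-treated wt1 cultures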; conditions: S. cerevisiae wt1 strain (SPY 50644) growth inhibition, stronger effect = higher value
# Procedure, shortened: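 Vehicle-normalised growth inhibition; strain wt1; compound exposure.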
# [3] = NCI Yeast Anticancer Drug Screen. Data for the rad50EPP+ strain (AID 151);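 also: 0% = growth of vehicle-treated control cultures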; conditions: S. cerevisiae rad50 mutant strain, stronger effect = higher value
# Procedure, shortened: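 Growth inhibition read against vehicle controls in rad50EPP+ yeast, a strain altered in DNA damage repair, after compound exposure.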
# [4] = NCI Yeast Anticancer Drug Screen. Data for the rad50 strain (AID 155);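 also: 0% = growth of vehicle-only cultures of the same strain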; conditions: S. cerevisiae rad50 strain growth inhibition, stronger effect = higher value
# Procedure, shortened: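 A DNA repair-deficient yeast mutant serves as the test organism; compound-induced growth inhibition is calculated against vehicle-treated cells.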
# [5] = NCI Yeast Anticancer Drug Screen. Data for the mec2-1 strain (AID 157); conditions: S. cerevisiae mec2-1 strain, stronger effect = higher value
# Procedure, shortened: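 Yeast mec2-1 mutant treated with compound. Readout: growth inhibition vs vehicle controls.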
# [6] = NCI Yeast Anticancer Drug Screen. Data for the sgs1 mgt1 strain (AID 161);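 also: 0% = growth of cultures given vehicle only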; conditions: S. cerevisiae sgs1 mgt1 strain, stronger effect = higher value
# Procedure, shortened: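 Inhibition of yeast growth, normalised to vehicle-treated controls, is reported for a strain bearing genetic alterations in DNA damage repair.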
# [7] = NCI Yeast Anticancer Drug Screen. Data for the cln2 rad14 strain (AID 165);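 also: 0% = growth equal to vehicle treated cultures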; conditions: S. cerevisiae cln2 rad14 strain, stronger effect = higher value
# Procedure, shortened: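 cln2 rad14 yeast strain; compound exposure; growth inhibition read vs vehicle controls.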
# [8] = NCI Yeast Anticancer Drug Screen. Data for the bub3 strain (AID 167); conditions: S. cerevisiae bub3 mutant strain, stronger effect = higher value
# Procedure, shortened: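 Inhibition values come from growth of compound-treated mutant yeast normalised to vehicle-treated controls.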
# [9] = NCI Yeast Anticancer Drug Screen. Data for the wt2 strain (AID 169);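 also: 0% = growth of vehicle-treated yeast cultures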; conditions: S. cerevisiae wt2 strain growth inhibition, stronger effect = higher value
# Procedure, shortened: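 Read-out: growth inhibition versus vehicle-treated control cultures after compound exposure of the yeast strain.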
# [10] = NCI Yeast Anticancer Drug Screen. Data for the mlh1 strain (AID 171);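 also: 0% = growth of vehicle-treated control cultures of the same strain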; conditions: S. cerevisiae mlh1 strain growth inhibition, stronger effect = higher value
# Procedure, shortened: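 Read-out: growth inhibition versus vehicle controls. Strain: engineered yeast with a defined DNA repair or cell cycle defect, compound-treated.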
# [11] = NCI Yeast Anticancer Drug Screen. Data for the sgs1 strain (AID 173);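 also: 0% = growth of vehicle-only control cultures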; conditions: S. cerevisiae sgs1 mutant, stronger effect = higher value
# Procedure, shortened: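 Read-out: yeast growth inhibition relative to vehicle controls, following compound exposure of a strain with a defined DNA repair/cell cycle alteration.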
# [12] = NCI Yeast Anticancer Drug Screen. Data for the mlh1 rad18 strain (AID 175); conditions: S. cerevisiae mlh1 rad18 strain growth inhibition, stronger effect = higher value
# Procedure, shortened: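 Yeast w/ defined DNA-repair lesions; compound exposure; growth vs vehicle controls → % inhibition.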
# [13] = NCI Yeast Anticancer Drug Screen. Data for the mgt1 strain (AID 153); conditions: S. cerevisiae mgt1 mutant growth inhibition, stronger effect = higher value
# Procedure, shortened: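 mgt1 yeast grown with test compound; read-out is growth inhibition versus vehicle-treated cultures.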
# [14] = NCI Yeast Anticancer Drug Screen. Data for the rad14 strain (AID 159);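 also: 0% = growth of vehicle-treated control cultures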; conditions: S. cerevisiae rad14 strain growth inhibition, stronger effect = higher value
# Procedure, shortened: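 Vehicle-treated cultures served as the baseline for growth inhibition of a DNA repair-mutant yeast strain exposed to each compound.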
# [15] = NCI Yeast Anticancer Drug Screen. Data for the CLN2oe strain (AID 163);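 also: 0% = growth of vehicle-only control cultures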; conditions: S. cerevisiae CLN2oe strain, stronger effect = higher value
# Procedure, shortened: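 Read-out: yeast growth inhibition, expressed relative to vehicle-only controls. The strain bears an engineered cell-cycle alteration.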
# [16] = at 5.0 µM (retest, dose inferred, filed as 0.5)
# [17] = at 50.0 µM (retest, dose inferred, filed as 5.0)
compound,measurement,setting,value
OC(c1ccc(Br)cc1)(c1cccs1)C1CC1 (stereo not drawn),growth inhibition,[1]; at 1.2 µM,13%
same,growth inhibition,[1]; at 3.7 µM,21%
same,growth inhibition,[1]; at 11.0 µM,57%
same,growth inhibition,[1]; at 33.0 µM,92% (active)
same,growth inhibition,[1]; at 100.0 µM,87% (active)
same,growth inhibition,[2]; at 1.2 µM,-19%
same,growth inhibition,[2]; at 3.7 µM,3%
same,growth inhibition,[2]; at 11.0 µM,17%
same,growth inhibition,[2]; at 33.0 µM,97% (active)
same,growth inhibition,[2]; at 100.0 µM,96% (active)
same,growth inhibition,[3]; at 1.2 µM,3%
same,growth inhibition,[3]; at 3.7 µM,35%
same,growth inhibition,[3]; at 11.0 µM,27%
same,growth inhibition,[3]; at 33.0 µM,17%
same,growth inhibition,[3]; at 100.0 µM,91% (active)
same,growth inhibition,[4]; at 1.2 µM,3%
same,growth inhibition,[4]; at 3.7 µM,21%
same,growth inhibition,[4]; [16],57%
same,growth inhibition,[4]; at 11.0 µM,56%
same,growth inhibition,[4]; at 33.0 µM,94% (active)
same,growth inhibition,[4]; [17],100% (active)
same,growth inhibition,[4]; at 50.0 µM,91.2% (active)
same,growth inhibition,[4]; at 100.0 µM,94% (active)
same,growth inhibition,[5]; at 1.2 µM,18%
same,growth inhibition,[5]; at 3.7 µM,22%
same,growth inhibition,[5]; [16],61%
same,growth inhibition,[5]; at 11.0 µM,53%
same,growth inhibition,[5]; at 33.0 µM,99% (active)
same,growth inhibition,[5]; [17],100% (active)
same,growth inhibition,[5]; at 50.0 µM,93.2% (active)
same,growth inhibition,[5]; at 100.0 µM,97% (active)
same,growth inhibition,[6]; [16],-7%
same,growth inhibition,[6]; [17],99% (active)
same,growth inhibition,[7]; [16],45%
same,growth inhibition,[7]; [17],99% (active)
same,growth inhibition,[8]; at 1.2 µM,38%
same,growth inhibition,[8]; at 3.7 µM,48%
same,growth inhibition,[8]; [16],48%
same,growth inhibition,[8]; at 11.0 µM,62%
same,growth inhibition,[8]; at 33.0 µM,94% (active)
same,growth inhibition,[8]; [17],100% (active)
same,growth inhibition,[8]; at 100.0 µM,93% (active)
same,growth inhibition,[9]; at 1.2 µM,-12%
same,growth inhibition,[9]; at 3.7 µM,8%
same,growth inhibition,[9]; at 11.0 µM,31%
same,growth inhibition,[9]; at 33.0 µM,97% (active)
same,growth inhibition,[9]; at 100.0 µM,96% (active)
same,growth inhibition,[10]; at 1.2 µM,-15%
same,growth inhibition,[10]; at 3.7 µM,4%
same,growth inhibition,[10]; at 11.0 µM,38%
same,growth inhibition,[10]; at 33.0 µM,96% (active)
same,growth inhibition,[10]; at 100.0 µM,95% (active)
same,growth inhibition,[11]; at 1.2 µM,17%
same,growth inhibition,[11]; at 3.7 µM,29%
same,growth inhibition,[11]; at 11.0 µM,57%
same,growth inhibition,[11]; at 33.0 µM,95% (active)
same,growth inhibition,[11]; at 100.0 µM,95% (active)
same,growth inhibition,[12]; [16],46%
same,growth inhibition,[12]; [17],100% (active)
same,growth inhibition,[12]; at 50.0 µM,92% (active)
C[n+]1c(-c2ccc(NC(=O)c3ccc(C(=O)Nc4ccc(-c5cn6ccccc6[n+]5C)cc4)cc3)cc2)cn2ccccc21,growth inhibition,[2]; at 1.2 µM,5%
same,growth inhibition,[2]; at 3.7 µM,3%
same,growth inhibition,[2]; at 11.0 µM,13%
same,growth inhibition,[2]; at 33.0 µM,70% (active)
same,growth inhibition,[2]; at 100.0 µM,92% (active)
same,growth inhibition,[3]; at 1.2 µM,-23%
same,growth inhibition,[3]; at 3.7 µM,-6%
same,growth inhibition,[3]; at 11.0 µM,36%
same,growth inhibition,[3]; at 33.0 µM,77% (active)
same,growth inhibition,[3]; at 100.0 µM,88% (active)
same,growth inhibition,[13]; at 1.2 µM,3%
same,growth inhibition,[13]; at 3.7 µM,2%
same,growth inhibition,[13]; at 11.0 µM,20%
same,growth inhibition,[13]; at 33.0 µM,85% (active)
same,growth inhibition,[13]; at 100.0 µM,92% (active)
same,growth inhibition,[4]; at 1.2 µM,3%
same,growth inhibition,[4]; at 3.7 µM,4%
same,growth inhibition,[4]; [16],16%
same,growth inhibition,[4]; at 11.0 µM,17%
same,growth inhibition,[4]; at 33.0 µM,76% (active)
same,growth inhibition,[4]; [17],98% (active)
same,growth inhibition,[4]; at 50.0 µM,74.8% (active)
same,growth inhibition,[4]; at 100.0 µM,91% (active)
same,growth inhibition,[5]; at 1.2 µM,4%
same,growth inhibition,[5]; at 3.7 µM,9%
same,growth inhibition,[5]; [16],5%
same,growth inhibition,[5]; at 11.0 µM,30%
same,growth inhibition,[5]; at 33.0 µM,82% (active)
same,growth inhibition,[5]; [17],98% (active)
same,growth inhibition,[5]; at 50.0 µM,56.5%
same,growth inhibition,[5]; at 100.0 µM,96% (active)
same,growth inhibition,[14]; at 1.2 µM,-2%
same,growth inhibition,[14]; at 3.7 µM,-2%
same,growth inhibition,[14]; at 11.0 µM,13%
same,growth inhibition,[14]; at 33.0 µM,84% (active)
same,growth inhibition,[14]; at 100.0 µM,96% (active)
same,growth inhibition,[6]; [16],15%
same,growth inhibition,[6]; [17],97% (active)
same,growth inhibition,[6]; at 50.0 µM,64.5%
same,growth inhibition,[15]; at 1.2 µM,-1%
same,growth inhibition,[15]; at 3.7 µM,-4%
same,growth inhibition,[15]; at 11.0 µM,18%
same,growth inhibition,[15]; at 33.0 µM,66%
same,growth inhibition,[15]; at 100.0 µM,89% (active)
same,growth inhibition,[7]; [16],32%
same,growth inhibition,[7]; [17],96% (active)
same,growth inhibition,[7]; at 50.0 µM,51.5%
same,growth inhibition,[8]; at 1.2 µM,-3%
same,growth inhibition,[8]; at 3.7 µM,9%
same,growth inhibition,[8]; [16],37%
same,growth inhibition,[8]; at 11.0 µM,30%
same,growth inhibition,[8]; at 33.0 µM,83% (active)
same,growth inhibition,[8]; [17],97% (active)
same,growth inhibition,[8]; at 50.0 µM,57.6%
same,growth inhibition,[8]; at 100.0 µM,93% (active)
same,growth inhibition,[9]; at 1.2 µM,4%
same,growth inhibition,[9]; at 3.7 µM,2%
same,growth inhibition,[9]; at 11.0 µM,18%
same,growth inhibition,[9]; at 33.0 µM,84% (active)
same,growth inhibition,[9]; at 100.0 µM,94% (active)
same,growth inhibition,[10]; at 1.2 µM,2%
same,growth inhibition,[10]; at 3.7 µM,1%
same,growth inhibition,[10]; at 11.0 µM,23%
same,growth inhibition,[10]; at 33.0 µM,89% (active)
same,growth inhibition,[10]; at 100.0 µM,94% (active)
same,growth inhibition,[11]; at 1.2 µM,-2%
same,growth inhibition,[11]; at 3.7 µM,1%
same,growth inhibition,[11]; at 11.0 µM,29%
same,growth inhibition,[11]; at 33.0 µM,83% (active)
same,growth inhibition,[11]; at 100.0 µM,93% (active)
same,growth inhibition,[12]; [16],52%
same,growth inhibition,[12]; [17],98% (active)
same,growth inhibition,[12]; at 50.0 µM,75.5% (active)
